Screening data: PubChem, Broad Institute
Tgondii IFNg: T. gondii growth inhibition under IFN-gamma; Toxoplasma gondii growth in IFN-gamma-treated host cells; hits give low values; AID 1259416; activity change, negative = inhibition, % (no concentration beside the values); 3.8% of 69,000 active; in the data active = activity change below about -70%, passing the limit was not always enough;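 note: host cells are HeLa cells infected with Toxoplasma gondii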
Active calls of the source: *; i = inactive; ! = repeats disagree. This excerpt belongs to a sample that is enriched for hits.

SMILES | Tgondii IFNg
Cc1cc(C2CCCN2Cc2cccc(C(=O)Nc3nccs3)c2)no1 (stereo not given) | 4
COc1cccc(C(=O)N2CCC(C)(C(=O)NCc3ccc(F)cc3F)CC2)c1 | -2
Fc1ccc(-c2nnc(-c3nc(NC4CCCCC4)c4ccccc4n3)o2)cc1 | -104*
COc1ccc(C(=O)NCCc2sc(-c3ccc(OC)cc3)nc2C)cc1 | i
COc1ccc(S(=O)(=O)NCCc2sc(-c3ccc(OC)c(OC)c3)nc2C)cc1C | 185
CCn1c(=O)c(C(=O)Nc2ccccc2Cl)c(O)c2ccccc21 | 227
CCC1CCCCN1C(=O)CCNc1c(-c2cccc(OC)c2)nc2cnccn12 (stereo not given) | 157
CCOC(=O)Cn1c(C)cc(=O)c2ccccc21 | -9
CCN1CCCCC1CNC(=O)CCC(=O)NC1CCCC1 (stereo not given) | 35
O=C(NCCc1csc(-c2ccc(Cl)cc2)n1)C1CCCC1 | -42
Cc1ccc(CN2CCC3(CC2)CC(CC(=O)NCC2CC2)c2ccccc23)o1 (stereo not given) | -29
COc1ccc2c(c1)NC1(CCN(C(=O)NCC3CCCO3)CC1)c1cccn1-2 (stereo not given) | 107
COCCn1cnc(-c2nc(C(=O)NCc3cnc(C)cn3)c3ccccn23)c1 | 4
Cc1cc(C(=O)Oc2ccc(Cl)cc2)no1 | 0
COc1cccc2ccc(CN(C)Cc3cc(-c4ccccc4)no3)nc12 | 4
COc1ccc(-c2csc(NC(=O)c3ccccc3C)n2)cc1 | -7
Cc1cc(NC(=O)COC(=O)C2C3CC4OC(=O)C2C4C3)no1 (stereo not given) | -4
COCC(=O)N1CCC2(c3ccccc3)CN(Cc3cccnc3)CC2C1 (stereo not given) | -6
CCOc1ccc(-c2nc(Cc3noc(-c4cccnc4)n3)c(C)o2)cc1 | 55
COc1ccc(S(=O)(=O)NCc2nc(-c3ccccc3)oc2C)cc1 | 20
CSc1cccc(NC(=O)N2CCC3(CC2)Nc2cc(F)ccc2-n2cccc23)c1 | i
Cc1oc(-c2ccc(C(=O)NCCc3ccc(Cl)cc3)cc2)nc1CN1CCc2ccccc21 | -64
CN(C)CCCN1c2ccccc2Sc2ccc(C(F)(F)F)cc21 | -89*!
COc1ccccc1/C=C/CN1CCNC(C(=O)N2CCCC2)C1 (stereo not given) | 2
CC12CCC3c4ccc(O)cc4C=CC3C1CCC2=O (stereo not given) | -88*
SMILES | Tgondii IFNg
C[C@H](CO)N1C[C@H](C)[C@H](CN(C)S(=O)(=O)c2ccccc2)OCCCC[C@H](C)Oc2ccc(NC(=O)Nc3ccc4c(c3)OCO4)cc2C1=O | 108
CCOc1ccc(-c2nc3c(s2)CN(C(=O)Nc2cc(C)ccc2C)CC3)cc1 | -112*
Cc1ccc(CN2CCc3nc(NC(C)C)nc(C)c3C2)s1 | -6
COc1ccc2c(c1)NC1(CCN(C(=O)NCc3ccc(F)cc3)CC1)c1cccn1-2 | 319
Cc1cc(C)n(-c2nc3ccccc3s2)n1 | 417
O=C(CN1Cc2ccccc2OC(c2ccccc2F)C1)NCCc1ccccn1 (stereo not given) | 8
CCCNC(=O)c1nc(Nc2ccc(C)cc2)c2ccccc2n1 | -55
O=C(Nc1ccc(F)cc1Cl)c1c(O)c2cccnc2n(-c2ccc(F)cc2)c1=O | 240
CN1CCCN(CC(=O)NCc2ccccc2Cn2cccn2)CC1 | 1
CCN1c2cc(C)ccc2-n2cccc2C12CCN(C(=O)Nc1ccc(C)c(C)c1)CC2 | -93*
CC[C@]1(O)CC2CN(CCc3c([nH]c4ccccc34)[C@@](C(=O)OC)(c3cc4c(cc3OC)N(C)[C@H]3[C@@](O)(C(=O)OC)[C@H](OC(C)=O)[C@]5(CC)C=CCN6CC[C@]43[C@@H]65)C2)C1 (stereo not given in full) | -82*
Cc1ncc(CN2CC(CN3CCOCC3)c3ccccc32)cn1 (stereo not given) | 29
Cc1ccc(OCC(=O)NCCc2csc(-c3ccc(F)cc3)n2)cc1 | 2
CCOCC(=O)N1CC[C@@H]2OCC[C@@]2(c2nc(C)no2)C1 | 142
COc1cccc(-c2nn(-c3ccccc3)cc2CN2CCC(CN3CCOCC3)CC2)c1 | -10
Cc1cc(CN(C)Cc2ccc(-n3ccnc3C)cc2)n[nH]1 | -43
O=C(CCc1ccccc1)Nc1ccccc1C(F)(F)F | 30
CCOC(=O)c1cnc2ccccc2c1NCCO | 13
CN(Cc1n[nH]c2c1CCCCC2)C(=O)[C@@H]1C[C@H](N)CN1C | -2
O=C(c1cscn1)N1CC2CN(Cc3cccc(F)c3)C2C1 (stereo not given) | -4
O=C1CC2(CCN(C(=O)Cc3ccc4c(c3)OCO4)CC2)CN1 | -57
CC(=O)c1ccc2c(c1)N(CCCN1CCN(CCO)CC1)c1ccccc1S2 | 28
COc1ccccc1CNC(=O)c1ccc(-c2nc(CN3CCN(c4ccccc4)CC3)c(C)o2)cc1 | -109*
O=C(NCc1nnc2n1CCCC2)c1cccc(C2CCNC2)c1 (stereo not given) | 5
O=C(Nc1ccc(F)cc1F)c1c(O)c2cccnc2n(-c2ccc(F)cc2)c1=O | -2
SMILES | Tgondii IFNg
Cn1nnc2c1CCN(C(=O)CS(C)(=O)=O)C2COCC1CC1 (stereo not given) | 5
Cc1nn(CCC#N)c(C)c1Cc1c(Cl)cccc1Cl | -111*
COCCN(CCOC)C(=O)c1cc(-c2cnc(N(C)C)nc2)cn1CC1CC1 | -2
CCOC(=O)N1CCN(C(=O)CC2(c3ccccc3F)CC(=O)N(CCOC)C2=O)CC1 (stereo not given) | 19
CCOc1c(CN(C)c2ncnc3c2CCNC3)cccc1OC | -7
Cc1ccc(S(=O)(=O)N2CCCC3(CCCCC3)C2)cc1 | -98*
O=C(c1cccc(F)c1)N1CCN(S(=O)(=O)c2cc3c4c(c2)CCC(=O)N4CCC3)CC1 | -37
CCS(=O)(=O)N1CCC2(CCC2NC(=O)c2cnccn2)CC1 (stereo not given) | 6
CCO[C@H]1CN(C(=O)N2CCCC2)[C@H]2CCCO[C@@H]12 | -96*
CCCCOc1ccc(C(=O)NCCc2sc(-c3ccc(Cl)cc3)nc2C)cc1 | -74*
Cc1cc(C)n(-c2ccc(CCC(=O)Nc3nc(-c4ccccn4)cs3)cc2)n1 | -98*
CC(C)(C)c1csc(NC(=O)Nc2ccc(Cl)cc2)n1 | -103*
C=CCn1c(=O)c(C(=O)Nc2nccs2)c(O)c2ccccc21 | 67
O=C(Cn1ncc2c(N3CCCC3)ncnc21)Nc1cccc(Cl)c1 | -55
Cc1nc(CCNC(=O)C2CCN(S(=O)(=O)c3ccc(CC(C)C)cc3)CC2)cs1 | -52
Cc1cc(OCc2nc3ccccc3[nH]2)ccc1C(C)C | -87*
Fc1ccccc1CSc1nc(Nc2ccc3c(c2)OCO3)c2ccccc2n1 | -45
CCN1CC(C(=O)O)CN2CCN(Cc3csc(C)n3)CC2C1 (stereo not given) | 61
CN(Cc1nccn1C)c1ccc(-c2nccn2C)nn1 | -3
Nc1nnc(SCc2c(Cl)cccc2Cl)s1 | 80
COc1ccc(S(=O)(=O)Nc2ccc3c(c2)C(=O)N([C@H](C)CO)C[C@H](C)[C@H](CN(C)S(=O)(=O)c2ccc(Cl)cc2)OCCCC[C@H](C)O3)cc1 | -82*
COc1ccc(-c2nc3n(c(=O)c2C#N)CCCS3)cc1 | 44
O=S(=O)(c1cccs1)N1CCOCC1 | 3
COc1ccc(NC2=NC(c3ccc(Cl)cc3)n3c(nc(C)cc3=O)N2)cc1 (stereo not given) | -86*
COc1ccc(CN2CCc3nc(NC(C)C)nc(N(C)C)c3C2)cc1 | -21
Cc1cccc(C2c3[nH]c4ccccc4c3CCN2C(=O)c2ccccc2)c1 (stereo not given) | 135
C=CCC(CC=C)(NC(=O)CCC(=O)OC)c1ccccc1 | 2
C[C@@H]1CN([C@@H](C)CO)C(=O)c2c(c3ccccc3n2C)-c2ccccc2CO[C@@H]1CN(C)C | -18
